Experimental data published in the supplement of paper PMC10849652.
About 7,900 targets were measured; listed, in parts, are those with a hit and a random draw of the rest. About 0.6% of all pairs of compound and target were hits.

Tests used:
Assay in all cases: log2 fold change, soluble protein after heating vs DMSO (PISA); higher = thermal stabilisation; K562 cells, 10 uM, 30 min; active = over 0.2 and 3.5 SD of the protein, either way, in both replicates (recomputed)
[1] = compound: CS(=O)(=O)c1ccc(-c2cnc(N)c(C(=O)Nc3ccccc3)n2)cc1
How it was run: (§1)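 Values are thermal stability changes relative to control samples and are taken from duplicates. They are stated as log2 fold changes. Before quantification by TMTpro 16plex LC-MS/MS with equalised channel sums, K562 cells at 2×10^6 cells/mL were treated with 10 μM compound for 30 min, heated in aliquots for 3 min across 48°C-58°C, pooled, extracted in PBS with 0.5% NP-40 at 4°C, and centrifuged at 21,000xg for 90 min to give the soluble supernatant.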

crizotinib = compound: C[C@@H](Oc1cc(-c2cnn(C3CCNCC3)c2)cnc1N)c1c(Cl)ccc(F)c1Cl [crizotinib]
How it was run: as §1

[2] = compound: C[C@@H]1COCCN1C2=NC(=NC(=C2)C3(CC3)S(=O)(=O)C)C4=C5C=CNC5=CC=C4
How it was run: as §1

[3] = compound: C[C@H](C1=CC=C(C=C1)C(=O)NC2=C3C=CNC3=NC=C2)N
How it was run: as §1

duvelisib = compound: C[C@H](Nc1ncnc2nc[nH]c12)c1cc2cccc(Cl)c2c(=O)n1-c1ccccc1 [duvelisib]
How it was run: as §1

gandotinib = compound: Cc1cc(Nc2cc(CN3CCOCC3)c3nc(C)c(Cc4ccc(Cl)cc4F)n3n2)n[nH]1 [gandotinib]
How it was run: as §1

tozasertib = compound: Cc1cc(Nc2cc(N3CCN(C)CC3)nc(Sc3ccc(NC(=O)C4CC4)cc3)n2)n[nH]1 [tozasertib]
How it was run: as §1

[4] = compound: Cc1cc(SCc2sc(-c3ccc(C(F)(F)F)cc3)nc2C)ccc1OCC(=O)O
How it was run: as §1

doramapimod = compound: Cc1ccc(-n2nc(C(C)(C)C)cc2NC(=O)Nc2ccc(OCCN3CCOCC3)c3ccccc23)cc1 [doramapimod]
How it was run: as §1

ispinesib = compound: Cc1ccc(C(=O)N(CCCN)[C@@H](c2nc3cc(Cl)ccc3c(=O)n2Cc2ccccc2)C(C)C)cc1 [ispinesib]
How it was run: as §1

bafetinib = compound: Cc1ccc(NC(=O)c2ccc(CN3CC[C@H](N(C)C)C3)c(C(F)(F)F)c2)cc1Nc1nccc(-c2cncnc2)n1 [bafetinib]
How it was run: as §1

[5] = compound: Cc1cccc(CC(=O)N2CCc3c2ccc(-c2cn(C)c4ncnc(N)c24)c3F)n1
How it was run: as §1

nilotinib = compound: Cc1cn(-c2cc(NC(=O)c3ccc(C)c(Nc4nccc(-c5cccnc5)n4)c3)cc(C(F)(F)F)c2)cn1 [nilotinib]
How it was run: as §1

[6] = compound: Cc1nc(Nc2n[nH]c3c2CN(C(=O)N[C@H](CN(C)C)c2ccccc2)C3(C)C)c2sccc2n1
How it was run: as §1

dasatinib = compound: Cc1nc(Nc2ncc(C(=O)Nc3c(C)cccc3Cl)s2)cc(N2CCN(CCO)CC2)n1 [dasatinib]
How it was run: as §1

[7] = compound: Cc1ncc(-c2ccnc(Nc3ccc(S(C)(=O)=O)cc3)n2)n1C(C)C
How it was run: as §1

[8] = compound: Cn1cc(-c2ccc3c(c2)CCN3C(=O)Cc2cccc(C(F)(F)F)c2)c2c(N)ncnc21
How it was run: as §1

[9] = compound: Cn1cc(-c2ccc3nnc(C(F)(F)c4ccc5ncccc5c4)n3n2)cn1
How it was run: as §1

tipifarnib = compound: Cn1cncc1[C@@](N)(c1ccc(Cl)cc1)c1ccc2c(c1)c(-c1cccc(Cl)c1)cc(=O)n2C [tipifarnib]
How it was run: as §1

mubritinib = compound: FC(F)(F)c1ccc(/C=C/c2nc(COc3ccc(CCCCn4ccnn4)cc3)co2)cc1 [mubritinib]
How it was run: as §1

Measured: log2 fold change

WDR46 (UniProt O15213)
inactive: [1] -0.05 | crizotinib 0.008 | [2] -0.731 | [3] 0.445 | duvelisib -0.199 | gandotinib 0.27 | tozasertib 0.068 | [4] 0.032 | doramapimod 0.142 | ispinesib -0.081 | bafetinib 0.251 | [5] -0.026 | nilotinib -0.055 | [6] 0.117 | dasatinib 0.364 | [7] 0.096 | [8] -0.376 | [9] -0.187 | tipifarnib 0.084 | mubritinib -0.093

USP24 (UniProt Q9UPU5)
UniProt Q9UPU5, sequence (Q9UPU5 whole entry, looked up): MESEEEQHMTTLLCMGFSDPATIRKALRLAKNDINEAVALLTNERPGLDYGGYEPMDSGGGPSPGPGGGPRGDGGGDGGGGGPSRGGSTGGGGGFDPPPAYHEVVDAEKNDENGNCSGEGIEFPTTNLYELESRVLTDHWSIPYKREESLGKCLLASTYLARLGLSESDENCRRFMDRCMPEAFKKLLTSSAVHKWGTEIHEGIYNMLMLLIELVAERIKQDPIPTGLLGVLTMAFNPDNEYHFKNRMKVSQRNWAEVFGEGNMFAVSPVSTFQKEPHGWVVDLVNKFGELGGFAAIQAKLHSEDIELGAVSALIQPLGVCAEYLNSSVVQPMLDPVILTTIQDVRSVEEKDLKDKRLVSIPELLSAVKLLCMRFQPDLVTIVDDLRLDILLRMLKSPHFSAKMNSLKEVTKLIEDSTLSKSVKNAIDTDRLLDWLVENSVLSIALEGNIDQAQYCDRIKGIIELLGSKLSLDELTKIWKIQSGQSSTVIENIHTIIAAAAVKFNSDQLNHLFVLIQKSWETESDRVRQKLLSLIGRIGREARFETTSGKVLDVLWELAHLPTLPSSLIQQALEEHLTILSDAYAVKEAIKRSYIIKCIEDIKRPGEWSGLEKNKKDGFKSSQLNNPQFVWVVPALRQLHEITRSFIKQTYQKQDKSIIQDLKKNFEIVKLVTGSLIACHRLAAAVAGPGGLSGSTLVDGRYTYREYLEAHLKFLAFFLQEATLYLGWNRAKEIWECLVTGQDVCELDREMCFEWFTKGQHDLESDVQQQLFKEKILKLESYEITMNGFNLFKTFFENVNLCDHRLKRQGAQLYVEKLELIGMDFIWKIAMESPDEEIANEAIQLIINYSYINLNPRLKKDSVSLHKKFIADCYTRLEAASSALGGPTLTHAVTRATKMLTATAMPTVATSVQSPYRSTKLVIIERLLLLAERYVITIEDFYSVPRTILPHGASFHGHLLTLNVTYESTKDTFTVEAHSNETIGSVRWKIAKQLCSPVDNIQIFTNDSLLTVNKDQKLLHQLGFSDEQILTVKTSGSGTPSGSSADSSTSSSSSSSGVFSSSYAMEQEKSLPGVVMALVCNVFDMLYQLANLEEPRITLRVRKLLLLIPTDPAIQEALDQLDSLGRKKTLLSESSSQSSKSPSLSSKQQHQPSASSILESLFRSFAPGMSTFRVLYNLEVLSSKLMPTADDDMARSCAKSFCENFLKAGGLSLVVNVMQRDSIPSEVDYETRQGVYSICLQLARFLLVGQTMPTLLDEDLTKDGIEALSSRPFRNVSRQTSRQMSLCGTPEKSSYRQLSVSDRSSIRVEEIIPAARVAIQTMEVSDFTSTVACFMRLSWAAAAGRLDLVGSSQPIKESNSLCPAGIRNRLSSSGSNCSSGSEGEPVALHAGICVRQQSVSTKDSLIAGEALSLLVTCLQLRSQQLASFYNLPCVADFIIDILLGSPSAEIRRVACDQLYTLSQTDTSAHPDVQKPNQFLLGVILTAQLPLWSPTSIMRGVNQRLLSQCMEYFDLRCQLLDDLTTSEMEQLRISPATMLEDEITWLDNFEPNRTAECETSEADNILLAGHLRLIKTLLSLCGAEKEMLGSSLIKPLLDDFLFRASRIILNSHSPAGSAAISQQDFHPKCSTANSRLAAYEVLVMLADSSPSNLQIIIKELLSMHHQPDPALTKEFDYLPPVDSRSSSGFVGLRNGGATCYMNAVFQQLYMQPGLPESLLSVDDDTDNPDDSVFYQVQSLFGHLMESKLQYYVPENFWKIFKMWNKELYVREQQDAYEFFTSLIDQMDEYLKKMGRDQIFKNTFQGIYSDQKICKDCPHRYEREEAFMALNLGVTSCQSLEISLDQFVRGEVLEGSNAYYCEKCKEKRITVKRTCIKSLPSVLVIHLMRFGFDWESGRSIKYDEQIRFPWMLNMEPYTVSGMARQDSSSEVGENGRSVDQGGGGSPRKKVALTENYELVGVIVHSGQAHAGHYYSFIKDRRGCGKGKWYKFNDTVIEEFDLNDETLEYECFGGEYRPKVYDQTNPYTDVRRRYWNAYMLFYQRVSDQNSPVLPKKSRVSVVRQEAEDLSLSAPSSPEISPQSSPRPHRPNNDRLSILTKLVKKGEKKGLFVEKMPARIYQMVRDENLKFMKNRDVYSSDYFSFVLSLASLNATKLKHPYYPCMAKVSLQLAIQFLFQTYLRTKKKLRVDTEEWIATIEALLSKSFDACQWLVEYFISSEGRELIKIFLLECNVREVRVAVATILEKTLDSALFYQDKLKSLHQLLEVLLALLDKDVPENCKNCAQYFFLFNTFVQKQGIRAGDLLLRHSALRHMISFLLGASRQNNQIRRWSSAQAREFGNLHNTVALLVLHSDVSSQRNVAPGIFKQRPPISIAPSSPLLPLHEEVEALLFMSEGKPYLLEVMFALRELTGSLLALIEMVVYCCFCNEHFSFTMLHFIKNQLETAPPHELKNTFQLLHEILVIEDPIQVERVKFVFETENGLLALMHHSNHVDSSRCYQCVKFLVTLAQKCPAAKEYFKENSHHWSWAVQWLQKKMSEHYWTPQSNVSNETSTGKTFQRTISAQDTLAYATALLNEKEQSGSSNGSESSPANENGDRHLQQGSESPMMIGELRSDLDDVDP
active: [2] 0.396
inactive: [1] 0.062 | crizotinib 0.204 | [3] 0.015 | duvelisib 0.219 | gandotinib -0.213 | tozasertib 0.045 | [4] -0.017 | doramapimod -0.041 | ispinesib 0.115 | bafetinib 0.037 | [5] 0.034 | nilotinib 0.096 | [6] 0.007 | dasatinib -0.098 | [7] 0.09 | [8] 0.144 | [9] 0.105 | tipifarnib -0.072 | mubritinib 0.056

WRB (UniProt O00258)
inactive: [1] -0.031 | crizotinib 0.057 | [2] 0.036 | [3] -0.028 | duvelisib -0.094 | gandotinib -0.053 | tozasertib -0.016 | [4] 0.067 | doramapimod 0.015 | ispinesib 0.029 | bafetinib -0.072 | [5] -0.011 | nilotinib 0.015 | [6] 0.005 | dasatinib 0.031 | [7] -0.036 | [8] -0.011 | [9] 0.089 | tipifarnib 0.024 | mubritinib 0.052

TOMM5 isoform 2 (UniProt Q8N4H5)
UniProt Q8N4H5, sequence (Q8N4H5 whole entry, looked up): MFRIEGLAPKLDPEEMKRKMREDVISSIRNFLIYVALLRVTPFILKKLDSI
inactive: [1] 0.043 | crizotinib 0.139 | [2] 0.124 | [3] -0.053 | duvelisib 0.075 | gandotinib 0.136 | tozasertib -0.008 | [4] -0.023 | doramapimod -0.078 | ispinesib -0.051 | bafetinib -0.141 | [5] -0.114 | nilotinib 0.079 | [6] 0.004 | dasatinib -0.004 | [7] -0.079 | [8] 0.062 | [9] 0.217 | tipifarnib 0.107 | mubritinib 0.038

USP3 (UniProt Q9Y6I4)
inactive: [1] 0.065 | crizotinib -0.131 | [2] 0.043 | [3] -0.26 | duvelisib -0.008 | gandotinib -0.246 | tozasertib -0.003 | [4] 0.155 | doramapimod -0.023 | ispinesib -0.04 | bafetinib 0.011 | [5] -0.009 | nilotinib -0.125 | [6] -0.198 | dasatinib -0.185 | [7] -0.026 | [8] 0.027 | [9] -0.023 | tipifarnib -0.226 | mubritinib 0.045

VRK1 (UniProt Q99986)
active: [3] 0.444 | [6] 0.542
inactive: [1] 0.055 | crizotinib -0.11 | [2] 0.126 | duvelisib 0.168 | gandotinib -0.067 | tozasertib -0.096 | [4] 0.161 | doramapimod -0.075 | ispinesib -0.077 | bafetinib 0.035 | [5] 0.078 | nilotinib -0.074 | dasatinib -0.224 | [7] 0.164 | [8] 0.057 | [9] 0.028 | tipifarnib -0.041 | mubritinib 0.008

UFD1 isoform 1 (UniProt Q92890)
UniProt Q92890, sequence (Q92890 whole entry, looked up): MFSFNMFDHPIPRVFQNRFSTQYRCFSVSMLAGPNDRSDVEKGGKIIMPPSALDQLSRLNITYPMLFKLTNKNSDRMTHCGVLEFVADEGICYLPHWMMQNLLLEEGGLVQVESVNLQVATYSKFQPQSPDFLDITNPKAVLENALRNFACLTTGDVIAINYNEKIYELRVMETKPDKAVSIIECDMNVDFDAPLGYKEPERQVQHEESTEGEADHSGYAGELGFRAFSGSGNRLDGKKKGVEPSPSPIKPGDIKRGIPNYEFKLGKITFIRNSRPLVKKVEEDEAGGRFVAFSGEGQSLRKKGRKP
inactive: [1] -0.029 | crizotinib 0.004 | [2] -0.032 | [3] -0.022 | duvelisib 0.043 | gandotinib -0.099 | tozasertib -0.027 | [4] -0.04 | doramapimod 0.007 | ispinesib 0.036 | bafetinib -0.007 | [5] 0.01 | nilotinib 0.025 | [6] -0.019 | dasatinib 0.031 | [7] -0.003 | [8] 0.006 | [9] 0.002 | tipifarnib -0.046 | mubritinib 0.041

UTP14A (UniProt Q9BVJ6)
inactive: [1] -0.059 | crizotinib -0.035 | [2] -0.382 | [3] 0.274 | duvelisib -0.128 | gandotinib 0.151 | tozasertib 0.05 | [4] 0.065 | doramapimod 0.172 | ispinesib -0.171 | bafetinib 0.157 | [5] 0 | nilotinib 0.011 | [6] -0.009 | dasatinib 0.07 | [7] -0.118 | [8] -0.285 | [9] -0.09 | tipifarnib 0.089 | mubritinib -0.086

VPS50 (UniProt Q96JG6)
UniProt Q96JG6, sequence (Q96JG6 whole entry, looked up): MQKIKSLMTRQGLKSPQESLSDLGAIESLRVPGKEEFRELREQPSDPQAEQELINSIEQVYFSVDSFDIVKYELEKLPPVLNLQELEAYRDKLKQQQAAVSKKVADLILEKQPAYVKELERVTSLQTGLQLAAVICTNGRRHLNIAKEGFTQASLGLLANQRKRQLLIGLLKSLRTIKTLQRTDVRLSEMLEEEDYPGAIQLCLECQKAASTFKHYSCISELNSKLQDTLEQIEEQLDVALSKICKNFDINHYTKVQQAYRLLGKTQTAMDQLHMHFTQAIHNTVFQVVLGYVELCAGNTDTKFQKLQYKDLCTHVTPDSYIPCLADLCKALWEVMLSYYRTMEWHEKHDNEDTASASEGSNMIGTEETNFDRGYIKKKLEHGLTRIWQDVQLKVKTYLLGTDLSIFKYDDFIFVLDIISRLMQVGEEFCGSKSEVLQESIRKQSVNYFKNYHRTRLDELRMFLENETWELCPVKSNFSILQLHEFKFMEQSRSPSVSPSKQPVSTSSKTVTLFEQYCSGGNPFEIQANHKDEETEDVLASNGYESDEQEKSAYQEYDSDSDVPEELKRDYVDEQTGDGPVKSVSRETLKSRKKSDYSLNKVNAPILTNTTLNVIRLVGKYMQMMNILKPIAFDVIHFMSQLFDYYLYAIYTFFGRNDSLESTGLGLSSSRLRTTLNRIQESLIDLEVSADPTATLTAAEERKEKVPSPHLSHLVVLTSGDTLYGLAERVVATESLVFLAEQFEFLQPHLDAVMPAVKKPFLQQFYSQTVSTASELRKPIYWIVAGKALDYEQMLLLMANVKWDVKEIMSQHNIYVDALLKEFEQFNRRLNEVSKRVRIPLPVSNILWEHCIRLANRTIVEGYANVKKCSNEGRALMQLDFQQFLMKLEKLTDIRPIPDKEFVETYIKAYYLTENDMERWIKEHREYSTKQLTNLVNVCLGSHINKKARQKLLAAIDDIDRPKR
inactive: [1] 0.012 | crizotinib -0.118 | [2] 0.044 | [3] 0.049 | duvelisib -0.017 | gandotinib -0.066 | tozasertib 0.01 | [4] 0.086 | doramapimod -0.032 | ispinesib -0.023 | bafetinib 0.017 | [5] 0.088 | nilotinib -0.074 | [6] -0.077 | [7] 0.038 | [8] -0.019 | [9] -0.035 | tipifarnib -0.066 | mubritinib 0.045
active: dasatinib -0.257

TTI1 (UniProt O43156)
inactive: [1] 0.075 | crizotinib -0.143 | [2] 0.003 | [3] 0.059 | duvelisib -0.03 | gandotinib -0.119 | tozasertib 0.041 | [4] 0.033 | doramapimod 0.059 | ispinesib -0.204 | bafetinib -0.006 | [5] 0.165 | nilotinib -0.036 | [6] -0.102 | dasatinib -0.076 | [7] 0.039 | [8] 0.085 | [9] 0 | tipifarnib -0.103 | mubritinib 0.095

UBAP2L isoform 5 (UniProt Q14157)
inactive: [1] -0.028 | crizotinib 0.051 | [2] -0.07 | [3] -0.007 | duvelisib 0.035 | gandotinib 0.007 | tozasertib -0.013 | [4] 0.016 | doramapimod -0.038 | ispinesib 0.026 | bafetinib -0.044 | [5] -0.02 | nilotinib -0.003 | [6] -0.015 | dasatinib 0.005 | [7] 0.007 | [8] 0.011 | [9] -0.003 | tipifarnib -0.028 | mubritinib 0.024

WNK1 isoform 7 (UniProt Q9H4A3)
inactive: [1] 0.022 | crizotinib -0.061 | [2] -0.027 | [3] 0.03 | duvelisib -0.016 | gandotinib -0.032 | tozasertib 0.001 | [4] -0.018 | doramapimod 0.001 | ispinesib -0.044 | bafetinib -0.038 | [5] 0.046 | nilotinib -0.029 | [6] -0.071 | dasatinib 0.102 | [7] 0.022 | [8] 0.178 | [9] -0.022 | tipifarnib -0.022 | mubritinib 0.036

VPS51 (UniProt Q9UID3)
inactive: [1] -0.009 | crizotinib -0.096 | [2] -0.003 | [3] 0.05 | duvelisib 0.006 | gandotinib -0.04 | tozasertib 0.033 | [4] 0.079 | doramapimod 0.008 | ispinesib -0.115 | bafetinib 0.009 | [5] 0.039 | nilotinib -0.089 | [6] -0.037 | dasatinib -0.126 | [7] -0.042 | [8] -0.075 | [9] -0.008 | tipifarnib -0.095 | mubritinib 0.083

UTP4 (UniProt Q969X6)
inactive: [1] -0.013 | crizotinib 0.019 | [2] 0.055 | [3] 0.004 | duvelisib 0.022 | gandotinib 0.004 | tozasertib 0.006 | [4] -0.056 | doramapimod 0.012 | ispinesib 0.066 | bafetinib -0.04 | [5] -0.013 | nilotinib 0.021 | [6] 0.035 | dasatinib 0.039 | [7] 0.143 | [8] -0.042 | [9] -0.014 | tipifarnib 0.058 | mubritinib -0.025

XPO6 (UniProt Q96QU8)
UniProt Q96QU8, sequence (Q96QU8 whole entry, looked up): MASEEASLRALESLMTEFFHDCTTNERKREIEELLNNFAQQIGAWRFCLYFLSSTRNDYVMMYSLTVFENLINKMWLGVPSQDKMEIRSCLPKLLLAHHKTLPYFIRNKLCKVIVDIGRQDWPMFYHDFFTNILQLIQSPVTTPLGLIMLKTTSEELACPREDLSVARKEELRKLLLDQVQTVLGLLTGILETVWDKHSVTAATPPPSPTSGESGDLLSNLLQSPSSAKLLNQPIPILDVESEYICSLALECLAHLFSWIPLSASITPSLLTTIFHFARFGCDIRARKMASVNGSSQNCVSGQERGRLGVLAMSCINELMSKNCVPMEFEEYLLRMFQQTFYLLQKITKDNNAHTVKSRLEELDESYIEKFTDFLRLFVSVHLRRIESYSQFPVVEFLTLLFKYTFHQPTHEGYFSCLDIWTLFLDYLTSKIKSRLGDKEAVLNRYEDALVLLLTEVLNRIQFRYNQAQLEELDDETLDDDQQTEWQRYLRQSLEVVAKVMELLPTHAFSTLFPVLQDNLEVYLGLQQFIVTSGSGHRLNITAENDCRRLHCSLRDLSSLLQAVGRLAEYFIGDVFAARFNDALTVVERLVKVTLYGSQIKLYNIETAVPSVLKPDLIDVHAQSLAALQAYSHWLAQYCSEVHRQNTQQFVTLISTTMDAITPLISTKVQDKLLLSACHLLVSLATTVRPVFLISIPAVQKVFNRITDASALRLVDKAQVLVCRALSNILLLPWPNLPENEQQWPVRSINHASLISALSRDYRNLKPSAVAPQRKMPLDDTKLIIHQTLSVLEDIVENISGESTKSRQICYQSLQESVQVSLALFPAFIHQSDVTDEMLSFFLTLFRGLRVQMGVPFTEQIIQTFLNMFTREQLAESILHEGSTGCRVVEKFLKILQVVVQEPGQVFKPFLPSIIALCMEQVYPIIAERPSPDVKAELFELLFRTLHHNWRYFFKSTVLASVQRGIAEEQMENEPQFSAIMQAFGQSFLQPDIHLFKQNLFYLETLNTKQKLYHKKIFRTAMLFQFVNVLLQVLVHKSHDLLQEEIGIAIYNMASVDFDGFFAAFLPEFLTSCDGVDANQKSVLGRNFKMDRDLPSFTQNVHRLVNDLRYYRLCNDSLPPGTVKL
inactive: [1] -0.033 | crizotinib 0.177 | [2] -0.277 | [3] 0.031 | duvelisib -0.001 | gandotinib 0.104 | tozasertib -0.011 | [4] 0.027 | doramapimod 0.179 | ispinesib 0 | bafetinib 0.057 | [5] -0.05 | nilotinib -0.143 | [6] -0.148 | dasatinib -0.109 | [7] 0.027 | [8] -0.001 | [9] -0.117 | tipifarnib -0.111 | mubritinib 0.092

WDR47 (UniProt O94967)
inactive: [1] -0.024 | crizotinib 0.048 | [2] 0.024 | [3] -0.003 | duvelisib 0.109 | gandotinib 0.09 | tozasertib -0.052 | [4] -0.011 | doramapimod -0.034 | ispinesib 0.025 | bafetinib 0.042 | [5] 0.004 | nilotinib 0.02 | [6] -0.046 | dasatinib -0.036 | [7] 0.067 | [8] 0.002 | [9] 0.033 | tipifarnib 0.039 | mubritinib -0.147
